# Assay results published in PubChem BioAssay AID1159580 (chemical genetic matrix, 2015).
# “And” between values parts separate entries of the source, which are not always exact repeats. Equal entries are not always repeated. In all, about 5,500 compounds went through this assay and about 2,000 (36%) were called active. Another 18% or so got no clear call; they are omitted. This is one part of the list. A number with no mark means an inactive call. Cut-off read from the data, not from the text of the source: active = normalized growth mostly below about 0.91 (no sharp cut-off); inconclusive = no clear call, values can overlap the other calls; inactive = mostly above about 0.92.
# Assay: chemical genetic growth profiling, strain panel (AID 1159580);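 note: tested at 20 µM; growth read once vehicle control cultures reached saturation at 30 °C; 1 = growth at the plate median or of vehicle wells; lower values mean less growth of the strain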
# Conditions: S. cerevisiae deletion strains, growth OD
smiles,measurement,setting,value
COc1cc(OC)c2ccc(=O)oc2c1,normalized growth,"locus YAL013W, strain DEP1, active compounds read low",1.01
same,normalized growth,"locus YAL021C, strain ccr4, active compounds read low",1
same,normalized growth,"locus YAL026C, strain drs2, active compounds read low",0.964
same,normalized growth,"locus YAL030W, strain snc1, active compounds read low",0.976
same,normalized growth,"locus YBL061C, strain skt5, active compounds read low",0.966
same,normalized growth,"locus YBR009C, strain hhf1, active compounds read low",0.935
same,normalized growth,"locus YBR021W, strain FUR4, active compounds read low",0.949
same,normalized growth,"locus YBR023C, strain chs3, active compounds read low",0.964
same,normalized growth,"locus YBR171W, strain sec66, active compounds read low",0.972
same,normalized growth,"locus YBR229C, strain ROT2, active compounds read low",1.01
same,normalized growth,"locus YBR231C, strain swc5, active compounds read low",0.963
same,normalized growth,"locus YBR279W, strain paf1, active compounds read low",0.973
same,normalized growth,"locus YCL011C, strain gbp2, active compounds read low",0.962
same,normalized growth,"locus YCL016C, strain dcc1, active compounds read low",0.968
same,normalized growth,"locus YCL029C, strain bik1, active compounds read low",1
same,normalized growth,"locus YCL061C, strain MRC1, active compounds read low",0.974
same,normalized growth,"locus YCL069W, strain vba3, active compounds read low",0.992
same,normalized growth,"locus YCR088W, strain abp1, active compounds read low",0.984
same,normalized growth,"locus YDL005C, strain med2, active compounds read low",0.987
same,normalized growth,"locus YDL035C, strain GPR1, active compounds read low",0.99
same,normalized growth,"locus YDL040C, strain nat1, active compounds read low",0.974
same,normalized growth,"locus YDL074C, strain BRE1, active compounds read low",0.979
same,normalized growth,"locus YDL101C, strain DUN1, active compounds read low",1.01
same,normalized growth,"locus YDL134C, strain PPH21, active compounds read low",0.992
same,normalized growth,"locus YDL185W, strain tfp1, active compounds read low",0.982
same,normalized growth,"locus YDL192W, strain arf1, active compounds read low",0.988
same,normalized growth,"locus YDR001C, strain nth1, active compounds read low",0.975
same,normalized growth,"locus YDR069C, strain doa4, active compounds read low",0.951
same,normalized growth,"locus YDR101C, strain arx1, active compounds read low",0.994
same,normalized growth,"locus YDR137W, strain rgp1, active compounds read low",0.922
same,normalized growth,"locus YDR150W, strain NUM1, active compounds read low",1
same,normalized growth,"locus YDR159W, strain sac3, active compounds read low",0.971
same,normalized growth,"locus YDR162C, strain NBP2, active compounds read low",1
same,normalized growth,"locus YDR195W, strain ref2",1.19 [resistant] (active)
same,normalized growth,"locus YDR297W, strain sur2, active compounds read low",0.978
same,normalized growth,"locus YDR318W, strain mcm21, active compounds read low",1
same,normalized growth,"locus YDR334W, strain swr1, active compounds read low",0.962
same,normalized growth,"locus YDR335W, strain msn5, active compounds read low",0.974
same,normalized growth,"locus YDR388W, active compounds read low",1.01
same,normalized growth,"locus YDR392W, strain spt3, active compounds read low",0.736 (active)
same,normalized growth,"locus YDR502C, strain sam2, active compounds read low",0.989
same,normalized growth,"locus YEL003W, strain gim4, active compounds read low",0.973
same,normalized growth,"locus YEL037C, strain rad23, active compounds read low",0.961
same,normalized growth,"locus YEL061C, strain CIN8 (second series), active compounds read low",0.964
same,normalized growth,"locus YEL061C, strain CIN8, active compounds read low",1
same,normalized growth,"locus YER015W, strain faa2, active compounds read low",0.973
same,normalized growth,"locus YER016W, strain bim1, active compounds read low",0.975
same,normalized growth,"locus YER110C, active compounds read low",0.983
same,normalized growth,"locus YER111C, strain swi4, active compounds read low",0.965
same,normalized growth,"locus YER155C, strain BEM2 (second series), active compounds read low",0.661 (active)
same,normalized growth,"locus YER155C, strain BEM2, active compounds read low",0.999
same,normalized growth,"locus YER167W, strain BCK2, active compounds read low",1.02
same,normalized growth,"locus YFR010W, strain ubp6, active compounds read low",0.951
same,normalized growth,"locus YGL078C, strain dbp3, active compounds read low",0.995
same,normalized growth,"locus YGL086W, strain mad1, active compounds read low",1
same,normalized growth,"locus YGL167C, strain pmr1, active compounds read low",0.965
same,normalized growth,"locus YGL173C, strain kem1, active compounds read low",0.945
same,normalized growth,"locus YGL227W, strain vid30, active compounds read low",0.974
same,normalized growth,"locus YGL240W, strain doc1, active compounds read low",0.868 (active)
same,normalized growth,"locus YGL248W, strain PDE1, active compounds read low",1.01
same,normalized growth,"locus YGL253W, strain hxk2, active compounds read low",0.974
same,normalized growth,"locus YGR078C, strain PAC10, active compounds read low",0.989
same,normalized growth,"locus YGR135W, strain pre9, active compounds read low",0.977
same,normalized growth,"locus YGR229C, strain SMI1, active compounds read low",0.993
same,normalized growth,"locus YGR252W, strain gcn5, active compounds read low",0.846
same,normalized growth,"locus YHR013C, strain ard1, active compounds read low",0.944
same,normalized growth,"locus YHR027C, strain rpn1, active compounds read low",0.981
same,normalized growth,"locus YHR030C, strain SLT2, active compounds read low",1.01 and 0.997
same,normalized growth,"locus YHR079C, strain IRE1 (second series), active compounds read low",1.01
same,normalized growth,"locus YHR079C, strain IRE1, active compounds read low",0.989
same,normalized growth,"locus YHR094C, strain hxt1, active compounds read low",1
same,normalized growth,"locus YHR129C, strain ARP1, active compounds read low",1.01
same,normalized growth,"locus YHR142W, strain chs7, active compounds read low",0.955
same,normalized growth,"locus YHR200W, strain rpn10, active compounds read low",0.988
same,normalized growth,"locus YIL066C, strain RNR3, active compounds read low",1.01
same,normalized growth,"locus YIL073C, strain SPO22, active compounds read low",0.982
same,normalized growth,"locus YIL125W, strain kgd1, active compounds read low",1
same,normalized growth,"locus YIR030C, strain dcg1, active compounds read low",1
same,normalized growth,"locus YJL092W, strain hpr5, active compounds read low",0.972
same,normalized growth,"locus YJL095W, strain BCK1 (second series), active compounds read low",0.98
same,normalized growth,"locus YJL095W, strain BCK1, active compounds read low",0.985 and 1.01
same,normalized growth,"locus YJL115W, strain asf1, active compounds read low",0.969
same,normalized growth,"locus YJL129C, strain trk1, active compounds read low",0.995
same,normalized growth,"locus YJL134W, strain LCB3, active compounds read low",1.01
same,normalized growth,"locus YJL154C, strain vps35, active compounds read low",0.984
same,normalized growth,"locus YJL164C, strain tpk1, active compounds read low",0.962
same,normalized growth,"locus YJL166W, strain qcr8, active compounds read low",0.945
same,normalized growth,"locus YJL168C, strain set2, active compounds read low",1
same,normalized growth,"locus YJL187C, strain SWE1 (second series), active compounds read low",1.01
same,normalized growth,"locus YJL187C, strain SWE1, active compounds read low",0.97
same,normalized growth,"locus YJR043C, strain POL32, active compounds read low",0.993
same,normalized growth,"locus YJR066W, strain TOR1, active compounds read low",0.958
